Experimental data: PubChem BioAssay (NCI)
The panel holds about 83,000 compounds, 20% with a hit somewhere; the sample as a whole holds those more often.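 Single-concentration screen, 48 h exposure, 96-well plates. Endpoint: percent growth. Below 10 = active.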 A number with no mark means an inactive call. Calls of active or inactive are those of the source.

test system: HL-60(TB) leukemia; experiment: NCI-60 one-dose screen, 48 h (100 = growth as untreated, 0 = no growth, -100 = all killed); settings: 10 µM unless noted

SMILES	growth
COc1ccc(/C=C/C(=O)NCCO)cc1	93.6%
c1ccc(CNCCNCc2ccccc2)cc1	105%
O=C(CNC(=O)OCc1ccccc1)NCC(=O)Oc1ccc([N+](=O)[O-])cc1	141%
O=C(CCl)c1ccc2c(c1)CCCC2	96.9%
CN(C)CC(=O)c1ccc2cc(Br)c3ccccc3c2c1	53.4%
COc1ccc(/C=C2\NC(=S)NC2=O)cc1	91.6%
Oc1ccccc1/C=N/N=C/c1c(O)ccc2ccccc12	51%
COc1ccc(-c2c(N)n[nH]c2-c2ccccc2O)cc1OC	110%
O=C1/C(=C/N2N=C(c3ccc4ccccc4c3)CC2c2ccccc2O)SC(=S)N1c1cccnc1 (stereo not given)	-15.3% (active)
O=c1[nH]ccc2nc(N3CCC(O)CC3)nc(Nc3cccc(C(F)(F)F)c3)c12	29.6%
O=C(CNc1ncco1)Nc1ccc(S(=O)(=O)c2ccc(NC(=O)CNc3ncco3)cc2)cc1	44.8%
Cn1ccc(=O)c(C(=O)Nc2nsc3ccc([N+](=O)[O-])cc23)c1	54.9%
O=C1CC(c2ccc3c(c2)OCO3)Nc2cc3c(cc21)OCO3 (stereo not given)	-22.9% (active)
COC(c1ccccc1)(c1ccccc1)c1ccccc1	111%
N#Cc1c(-c2ccc(F)cc2)cc(-c2cccc(Cl)c2)[nH]c1=O	84.9%
COc1cc2oc(-c3cccc(NC(=O)Nc4ccc5c(c4)OCO5)c3)cc(=O)c2c(OC)c1OC	56.8%
CN(C)c1ccc(C#Cc2c(F)cccc2Cl)cc1	79%
CCN1CCN(c2cc(C)nc(N(CCCNc3ccnc4cc(Cl)ccc34)Cc3ccc4c(c3)OCO4)n2)CC1	-67.3% (active)
NC(=NC1C2CC3CC(C2)CC1C3)Nc1ccc(I)cc1 (stereo not given)	101%
O=C(/C(=C\c1ccc([N+](=O)[O-])cc1)S(=O)Cc1ccc(F)cc1)c1ccc(F)cc1 (stereo not given)	5.72% (active)

SMILES	growth
CCOC(=O)c1cnc2ccc(Cl)cc2c1NCCCN(C)C	-18.6% (active)
CCNCCCn1c2c(c3ccc(Cl)cc3c1=O)C(=O)c1cc(OC)cnc1-2	-42.9% (active)
COc1cccc(N2CCN(c3cccc(C)n3)CC2)c1	100%
COc1ccc(OC)c(/C=C2\Oc3cc(OCCCN4CCCC4)ccc3C2=O)c1	87.5%
O=C1c2ccccc2OC=C(c2ccccc2)N1CCCCNc1ccc(F)cc1	45.3%
Cn1ccc(=Nc2ccc(NC(=O)c3ccc(N=c4ccn(C)c5ccc([N+](=O)[O-])cc45)cc3)cc2)cc1	76.7%
COc1ccc2cc(-c3nc4ccc(C)cn4c3NCc3ccco3)c(=O)[nH]c2c1	67.5%
CCCCCCCCCCCCCCCCCCOc1ccc(CC(=O)OCC[N+]2(C)CCCC2)cc1	101%
O=C1c2cc3c(cc2-c2c1c1ccc(Cl)cc1c(=O)n2C[C@H](O)CO)OCO3	-14.9% (active)
Cc1nc2c(O)cccc2cc1CO	81.7%
O=C1CCCc2nc3sc4c(=O)n(-c5ccccc5Cl)nnc4c3cc21	109%
Cc1cccc(C)c1NCc1nc(-c2ccccc2)n[nH]1	90.7%
CNC(=O)c1[nH]cc(-c2ccc(OC)cc2)c1-c1cc(OC)c2c(c1OC)OCO2	96.4%
Cc1c2cnccc2c(C)c2c1c1cc(CO)ccc1n2C	-20% (active)
CSC1=Nc2c(c(C)c(-c3ccccc3)n2CCCC(=O)O)C2=NC(=O)C[C@H](C)N12	93.2%
Oc1ccc(Cl)cc1C(c1cc(Cl)ccc1O)C(Cl)(Cl)Cl	69%
N#C/C(=C\c1ccc(Br)cc1)c1cc2ccccc2[nH]1	98.2%
CC(C)(C)OC(=O)N1CCc2c(sc3ncnc(N/N=C/c4ccc(Br)cc4)c23)C1	83.1%
CC(C)(C)n1cc(-c2ccnc(NCCCNS(=O)(=O)c3cccc4ccccc34)c2)c(-c2cccc(O)c2)n1	25.4%
Clc1ccc(/C=C/c2ccccn2)cc1	99.4%
